An excerpt weighted towards active compounds, which were near 2.9% of everything screened.
H9c2 protect: modulators protecting cardiomyocytes from myocardial damage; H9c2 cardiomyocytes, H2O2 injury protection, ATPLite, 2 h; protection from H2O2 cell death, % at 20 µM; 360,000 compounds, 0.63% hits; AID 588492;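 active = compounds giving at least 50% protection of heart cells from peroxide-induced death in the single-dose screen, raw or plate-pattern-corrected value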;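 note: 0% = DMSO wells with peroxide and 100% = DMSO wells without peroxide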
NadD block: inhibitors of Staphylococcus aureus NadD. 360,000 compounds, 0.78% hits. inhibition, % at 20 µM. purified NadD enzyme, colorimetric absorbance read-out; in the data active = inhibition above about 26%
APOBEC3A inh: human APOBEC3A DNA deaminase inhibition. P31941. recombinant A3A, FAM/TAMRA ssDNA deamination fluorescence. inhibition, % at 20 µM. 330,000 compounds, 0.41% hits. AID 493011;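 active = at least 40% inhibition at 20 µM here, with at most 30% in a related deaminase screen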;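 note: plate controls were A3A with DMSO for no effect and wells lacking A3A enzyme for full effect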
Target sequence (P31941 whole entry, looked up): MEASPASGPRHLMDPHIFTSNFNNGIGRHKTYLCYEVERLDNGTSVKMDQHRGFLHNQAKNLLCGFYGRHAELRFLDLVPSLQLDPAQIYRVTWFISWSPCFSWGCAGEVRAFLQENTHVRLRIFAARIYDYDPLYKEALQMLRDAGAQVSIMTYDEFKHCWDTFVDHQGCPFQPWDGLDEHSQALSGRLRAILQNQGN
TAG inh: reduces triacylglycerol accumulation in H9c2 cells. 230,000 compounds, 0.66% hits. Nile Red lipid (TAG) fluorescence; cells loaded with 200 µM oleic acid. inhibition, % at 12.5 µM. AID 651582;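 active = pattern-corrected inhibition of lipid staining of at least 50% with the nuclear-stain viability signal not falling by more than 50%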;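 note: 0% = DMSO wells and 100% = triacsin C control wells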
APOBEC3G inh: inhibitors of human APOBEC3G DNA deaminase. inhibition, % at 20 µM. AID 493012. 330,000 compounds, 0.28% hits. recombinant A3G, ssDNA deamination FAM/TAMRA fluorescence. Q9HC16;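 active = inhibition of at least 40% at 20 µM, with no more than 30% in the related APOBEC3A deaminase screen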;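 note: plate controls were DMSO wells with A3G for no effect and wells lacking A3G enzyme for full effect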
Target sequence (Q9HC16 whole entry, looked up): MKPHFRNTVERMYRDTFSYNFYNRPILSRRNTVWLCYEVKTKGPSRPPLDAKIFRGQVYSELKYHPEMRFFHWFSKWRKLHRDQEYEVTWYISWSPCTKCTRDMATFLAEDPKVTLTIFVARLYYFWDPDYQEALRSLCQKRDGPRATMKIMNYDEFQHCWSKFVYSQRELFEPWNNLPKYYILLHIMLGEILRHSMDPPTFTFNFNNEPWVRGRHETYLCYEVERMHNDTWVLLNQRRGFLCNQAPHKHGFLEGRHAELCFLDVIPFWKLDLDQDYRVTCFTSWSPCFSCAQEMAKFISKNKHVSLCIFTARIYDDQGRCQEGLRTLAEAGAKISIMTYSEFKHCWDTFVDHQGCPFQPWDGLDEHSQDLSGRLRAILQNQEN
PfGluPho inh: PfG6PD (Plasmodium falciparum) enzyme inhibition. inhibition, % at 20 µM. AID 504690. PfGluPho enzyme, NADPH resazurin-diaphorase fluorescence. 350,000 compounds, 0.78% hits;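 active = inhibition reaching at least a set limit at 20 µM in the primary screen, cut at about 59% in these data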;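 note: 0% = DMSO wells with substrate and 100% = DMSO wells lacking glucose-6-phosphate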
PfGluPho conf: confirmation of Plasmodium falciparum G6PD inhibitors. shares compounds with PfGluPho inh. recombinant PfGluPho, NADPH-diaphorase-resazurin fluorescence. inhibition, % at 20 µM. 2,400 compounds, 34% hits;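 active = inhibition of at least 50% at 20 µM in any single replicate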;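 note: 0% = DMSO with substrate and 100% = DMSO lacking glucose-6-phosphate substrate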
Diaphorase 10uM: inhibits diaphorase or oxidizes, flagging false PfG6PD hits; diaphorase-coupled resazurin reduction, fluorescence, NADPH 10 uM; inhibition, % at 20 µM; 820 compounds, 39% hits; shares compounds with PfGluPho inh;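 active = average inhibition reaching 50% or more with the compound at 20 µM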;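 note: resorufin red fluorescence formed as diaphorase reduces resazurin using NADPH; 0% = DMSO with enzyme and 100% = DMSO without enzyme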
Diaphorase 30uM: diaphorase inhibition or oxidation at 30 uM NADPH; shares compounds with PfGluPho inh; Diaphorase/resazurin coupled assay, resorufin fluorescence; inhibition, % at 20 µM; 820 compounds, 29% hits; AID 504863;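 active = inhibition averaging 50% or more, tested at 20 µM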;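 note: 0% = DMSO with enzyme and 100% = DMSO wells lacking diaphorase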
* = called active by the depositor.

How did CCOC(=O)C1=C(C)N(CCCC(=O)O)C(=O)NC1c1cc2ccccc2c2ccccc12 (stereo unspecified) do in these assays?
APOBEC3A inh: -4; APOBEC3G inh: -11

What do the screens show for `Cc1c(/C=C/C(=O)c2ccc(C(C)C)cc2)cnn1C`?
H9c2 protect: -15; NadD block: -4; APOBEC3A inh: 0; TAG inh: -8; APOBEC3G inh: -2; PfGluPho inh: 68*; PfGluPho conf: 42

What do the screens show for `CC(=O)c1ccc(S(=O)(=O)N(C)CC(=O)N2CCCCCC2)cc1`?
H9c2 protect: 0; NadD block: -1; APOBEC3A inh: 1; APOBEC3G inh: -5; PfGluPho inh: 15

How did CN(C(=S)Nc1ccc(Oc2ccccc2)cc1)c1ccc(O)cc1 do in these assays?
H9c2 protect: -12; NadD block: 10; PfGluPho inh: 78*; PfGluPho conf: 11

Results for NC(=O)C1=C[C@@H](c2csc3ccccc23)C[C@@H](OCCCCO)O1 ?
H9c2 protect: 1; NadD block: 1; APOBEC3A inh: 2; TAG inh: -24; APOBEC3G inh: -5; PfGluPho inh: 25

How did CN(C(=S)Nc1ccc(SC(F)F)cc1)c1ccc(O)cc1 do in these assays?
H9c2 protect: -7; NadD block: 0; APOBEC3A inh: -1; APOBEC3G inh: 27; PfGluPho inh: 70*; PfGluPho conf: -17

Results for Cc1cc(C)nc(/N=c2/ssnc2Cl)c1 ?
H9c2 protect: -36; NadD block: 9; APOBEC3A inh: -3; TAG inh: 1; APOBEC3G inh: 3; PfGluPho inh: 98*; PfGluPho conf: 26

How did COc1cc(/C=N/Nc2nncn2N)ccc1OCc1c(C)no[n+]1[O-] do in these assays?
H9c2 protect: 12; NadD block: 2; APOBEC3A inh: 6; TAG inh: 17; APOBEC3G inh: -4; PfGluPho inh: 82*; PfGluPho conf: 63*; Diaphorase 10uM: 34; Diaphorase 30uM: 24

How did COC(=O)c1ccc(Cl)c(NC(=O)CN(c2ccccc2)S(=O)(=O)c2ccc(OC)cc2)c1 do in these assays?
H9c2 protect: -2; NadD block: -9; APOBEC3A inh: -2; APOBEC3G inh: -6; PfGluPho inh: 76*; PfGluPho conf: -18

What do the screens show for `COc1ccc(OC)c(C2CC(=O)NC(SC)=C2C#N)c1` (stereo unspecified)?
H9c2 protect: 2; NadD block: 2; APOBEC3A inh: 0; TAG inh: -8; APOBEC3G inh: 7; PfGluPho inh: 28

Results for O=C(c1cccc(S(=O)(=O)N2CCc3ccccc3C2)c1)N1CCN(c2ccc(O)cc2)CC1 ?
H9c2 protect: -5; NadD block: 8; APOBEC3A inh: 3; APOBEC3G inh: 5; PfGluPho inh: 66*; PfGluPho conf: 26

How did CC(C)c1ccc(N=C2N=C(N)c3ccccc32)cc1 do in these assays?
H9c2 protect: -29; NadD block: -4; APOBEC3A inh: -4; TAG inh: 11; APOBEC3G inh: -6; PfGluPho inh: 59*; PfGluPho conf: 30

What do the screens show for `Cc1nc(C(=O)Nc2ccccc2)sc1C1(C)CC(c2cccnc2)=NO1` (stereo unspecified)?
H9c2 protect: 6; NadD block: -1; APOBEC3A inh: 4; APOBEC3G inh: 17; PfGluPho inh: 8

Results for CCc1c(C)sc(NC(=O)c2ccoc2C)c1C(N)=O ?
H9c2 protect: -14; NadD block: 7; APOBEC3A inh: 0; TAG inh: 17; APOBEC3G inh: 60*; PfGluPho inh: 94*; PfGluPho conf: 44

How did COc1ccc2oc(C(=O)Nc3ccccc3N3CCOCC3)c(C)c2c1 do in these assays?
H9c2 protect: 2; NadD block: 7; APOBEC3A inh: 10; TAG inh: -23; APOBEC3G inh: -5; PfGluPho inh: -13

How did Clc1ccc(-c2nc3ccc(Cl)cn3c2Cc2ccccc2)cc1 do in these assays?
H9c2 protect: -10; NadD block: 5; TAG inh: -10; PfGluPho inh: 102*; PfGluPho conf: 17

What do the screens show for `CCOc1ccc(NC(=O)CN(C)C(=O)CCc2nc3ccccc3c(=O)[nH]2)cc1OCC`?
H9c2 protect: 50; NadD block: -1; TAG inh: -10; PfGluPho inh: -3

How did COc1cccc(CNc2ccc3[nH]c(=O)[nH]c3c2)c1OCc1ccccc1Cl do in these assays?
H9c2 protect: 0; NadD block: -2; APOBEC3A inh: 17; APOBEC3G inh: 0; PfGluPho inh: 65*; PfGluPho conf: 50*; Diaphorase 10uM: -3; Diaphorase 30uM: 0

Results for CCCCN(C=O)c1c(CC)nc2ccc(C(=O)NCCN(C)C)cn12 ?
H9c2 protect: 0; NadD block: 2; TAG inh: -10

What do the screens show for `Cc1ccc2nc(NNC(=O)c3ccc4c(c3)OCCO4)sc2c1`?
H9c2 protect: 15; NadD block: 2; APOBEC3A inh: -4; TAG inh: 2; APOBEC3G inh: -12; PfGluPho inh: 31

What do the screens show for `COC(=O)/C(=N/Nc1ccccc1)N1CCCc2ccccc21`?
H9c2 protect: -1; NadD block: -2; APOBEC3A inh: -4; APOBEC3G inh: -8; PfGluPho inh: 48; PfGluPho conf: 11

How did COc1ccc(-c2cc(CCC(=O)N3CCN(c4cc(C)ccc4C)CC3)[nH]n2)cc1 do in these assays?
H9c2 protect: -16; NadD block: -2; APOBEC3A inh: 4; TAG inh: -6; APOBEC3G inh: 3; PfGluPho inh: 7

What do the screens show for `CCOc1ccc(/C=N/n2cc(-c3ccccc3)[nH]c2=S)cc1`?
H9c2 protect: -8; NadD block: 19; APOBEC3A inh: -8; TAG inh: 8; APOBEC3G inh: 9; PfGluPho inh: 42

How did Oc1ccccc1N=Cc1c(O)ccc2oc3c(c12)CCCC3 do in these assays?
H9c2 protect: 7; NadD block: 1; APOBEC3A inh: -12; TAG inh: -2; APOBEC3G inh: 2; PfGluPho inh: 4

Results for CC(Sc1nnc(N)s1)C(=O)Nc1nccs1 (stereo unspecified) ?
H9c2 protect: -6; NadD block: 4; APOBEC3A inh: -2; TAG inh: 0; APOBEC3G inh: -3; PfGluPho inh: 2

What do the screens show for `COc1cc(C(=O)O/N=C2\C=CC(=O)C(C)=C2)cc(OC)c1OC`?
H9c2 protect: -12; NadD block: 0; APOBEC3A inh: -2; APOBEC3G inh: -10; PfGluPho inh: 68*; PfGluPho conf: 49*; Diaphorase 10uM: 89*; Diaphorase 30uM: 90*

What do the screens show for `O=C(CNC(=O)c1cccc(F)c1)N/N=C/c1ccc(O)c([N+](=O)[O-])c1`?
H9c2 protect: 11; NadD block: 3; APOBEC3A inh: 1; APOBEC3G inh: -5; PfGluPho inh: -6

Compound activity: PubChem, Sanford-Burnham Center for Chemical Genomics
